Here are results for 11 molecules from ChEMBL document CHEMBL3988442, “University of Dundee, Small-Polar-MMV Screening Library” (2021).

For some of these results: Entries with a potency or affinity are not part of this list.

Holding throughout (set-up): scale not given: direction of the effect not stated beside the values
Test [1] deals with Protein translocase subunit SecA (Escherichia coli (strain K12)) (UniProt P10408). Kind of test: Assay to Identify E. coli SecA ATPase Inhibitors. The test is classed as functional. The conditions noted are these: 30 µM.
Test [2] addresses T1, Ubiquitin-activating enzyme e1, putative (Leishmania donovani (strain BPK282A1)) (UniProt E9BSI1).
T1 sequence (whole entry): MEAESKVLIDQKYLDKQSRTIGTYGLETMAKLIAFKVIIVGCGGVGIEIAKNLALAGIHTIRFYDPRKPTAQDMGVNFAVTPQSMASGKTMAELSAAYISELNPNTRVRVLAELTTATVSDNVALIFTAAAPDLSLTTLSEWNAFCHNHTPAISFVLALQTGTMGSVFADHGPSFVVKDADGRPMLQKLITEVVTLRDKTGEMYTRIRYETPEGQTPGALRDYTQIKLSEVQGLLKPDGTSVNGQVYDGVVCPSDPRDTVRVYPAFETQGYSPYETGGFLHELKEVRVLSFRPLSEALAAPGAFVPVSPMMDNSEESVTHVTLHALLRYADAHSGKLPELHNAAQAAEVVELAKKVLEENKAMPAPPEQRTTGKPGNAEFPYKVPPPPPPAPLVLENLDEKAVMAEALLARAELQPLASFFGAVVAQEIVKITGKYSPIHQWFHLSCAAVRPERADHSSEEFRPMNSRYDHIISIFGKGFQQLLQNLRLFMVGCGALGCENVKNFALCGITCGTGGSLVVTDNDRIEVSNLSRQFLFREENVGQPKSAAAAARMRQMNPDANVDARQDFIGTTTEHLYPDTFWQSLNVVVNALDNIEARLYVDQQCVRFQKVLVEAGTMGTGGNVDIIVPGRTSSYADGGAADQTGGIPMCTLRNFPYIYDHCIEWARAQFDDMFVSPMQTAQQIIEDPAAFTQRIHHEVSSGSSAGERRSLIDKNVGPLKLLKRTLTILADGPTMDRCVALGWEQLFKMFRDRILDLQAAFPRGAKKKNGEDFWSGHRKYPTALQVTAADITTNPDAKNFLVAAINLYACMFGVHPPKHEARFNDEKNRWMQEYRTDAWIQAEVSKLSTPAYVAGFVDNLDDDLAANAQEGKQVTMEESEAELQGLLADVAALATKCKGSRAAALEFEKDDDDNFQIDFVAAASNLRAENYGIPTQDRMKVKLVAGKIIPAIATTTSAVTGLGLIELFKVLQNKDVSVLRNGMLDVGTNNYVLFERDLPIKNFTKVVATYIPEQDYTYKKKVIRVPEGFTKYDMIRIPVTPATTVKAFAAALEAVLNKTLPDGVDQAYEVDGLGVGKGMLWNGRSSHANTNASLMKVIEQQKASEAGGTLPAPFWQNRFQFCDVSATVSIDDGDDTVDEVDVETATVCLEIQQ
Kind of test: Leishmania donovani Ubiquitin Activating Enzyme (LdE1). The test is classed as functional. To be noted: 30 µM.

Test [3] addresses AMP-activated protein kinase, AMPK (Homo sapiens) (UniProt P54646+O43741+P54619+Q9UGJ0+Q9Y478+Q13131+Q9UGI9). Put plainly: AMP-dependent Kinase enzyme assay. An in vitro enzyme assay that detects ADP turnover that is directly proportional to AMPK activity. This uses naive AMPK that is activated during the assay with MK-8722. It counts as functional. The conditions noted are these: 30 µM.

The target in test [4] is Sialic acid-binding Ig-like lectin 9 (Homo sapiens) (UniProt Q9Y336). Kind of test: Hs-Siglec9 ALPHAscreen SOP 20170721. To be noted: 10 µM. On the technique in general: Bead proximity is the source of the signal in Alpha formats.
The next test deals with Trypanosoma cruzi. Put plainly: Trypanosoma cruzi phosphomannomutase and mannose-1-phosphate guanylyltransferase assay. The conditions noted are these: 10 µM. The test is classed as functional.
Test [5] addresses T2, Arginase-2, mitochondrial (Homo sapiens) (UniProt P78540).
T2 sequence (whole entry): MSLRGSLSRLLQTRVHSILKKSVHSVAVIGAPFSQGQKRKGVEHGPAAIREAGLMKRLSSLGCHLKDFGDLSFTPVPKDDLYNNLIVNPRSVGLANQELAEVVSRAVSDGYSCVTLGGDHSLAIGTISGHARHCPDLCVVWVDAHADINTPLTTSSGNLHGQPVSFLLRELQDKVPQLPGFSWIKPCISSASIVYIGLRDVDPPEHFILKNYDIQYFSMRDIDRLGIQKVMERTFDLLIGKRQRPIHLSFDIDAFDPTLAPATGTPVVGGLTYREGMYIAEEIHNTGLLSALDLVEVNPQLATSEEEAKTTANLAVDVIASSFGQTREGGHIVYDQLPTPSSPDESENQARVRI
Kind of test: in vitro enzyme assay to detect the production of urea directly proportional to the activity of Arginase II. Also: in the data most compounds retested in dose-response had high values. It counts as functional. The conditions noted are these: 33.3 µM.

Test [6] addresses T3, Proteasome subunit beta (Trypanosoma cruzi) (UniProt O96673).
T3 sequence (whole entry): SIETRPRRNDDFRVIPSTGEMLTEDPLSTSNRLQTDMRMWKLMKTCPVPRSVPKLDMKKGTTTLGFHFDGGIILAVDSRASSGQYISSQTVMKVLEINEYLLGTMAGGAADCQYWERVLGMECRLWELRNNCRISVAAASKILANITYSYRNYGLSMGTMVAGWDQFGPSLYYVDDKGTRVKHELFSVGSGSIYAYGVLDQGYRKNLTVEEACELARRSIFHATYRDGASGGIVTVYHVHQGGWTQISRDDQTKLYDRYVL
Kind of test: Trypanosoma cruzi proteasome chymotrypsin-like activity (TcProtChymo) assay. Also: in the data most compounds retested in dose-response had high values. The test is classed as functional. The conditions noted are these: 9.37 µM.

The species named for a further test is Homo sapiens. Kind of test: To identify inhibition of the IFN signalling (Jak-Stat) pathway via expression of an eGFP reporter gene under the control of an IFN-stimulated response element (ISRE) containing MxA promoter. The conditions noted are these: 30 µM. It counts as functional.
The target in test [7] is T4, Tyrosyl-tRNA synthetase, putative (Trypanosoma cruzi (strain CL Brener)) (UniProt Q4DSP6).
T4 sequence (whole entry): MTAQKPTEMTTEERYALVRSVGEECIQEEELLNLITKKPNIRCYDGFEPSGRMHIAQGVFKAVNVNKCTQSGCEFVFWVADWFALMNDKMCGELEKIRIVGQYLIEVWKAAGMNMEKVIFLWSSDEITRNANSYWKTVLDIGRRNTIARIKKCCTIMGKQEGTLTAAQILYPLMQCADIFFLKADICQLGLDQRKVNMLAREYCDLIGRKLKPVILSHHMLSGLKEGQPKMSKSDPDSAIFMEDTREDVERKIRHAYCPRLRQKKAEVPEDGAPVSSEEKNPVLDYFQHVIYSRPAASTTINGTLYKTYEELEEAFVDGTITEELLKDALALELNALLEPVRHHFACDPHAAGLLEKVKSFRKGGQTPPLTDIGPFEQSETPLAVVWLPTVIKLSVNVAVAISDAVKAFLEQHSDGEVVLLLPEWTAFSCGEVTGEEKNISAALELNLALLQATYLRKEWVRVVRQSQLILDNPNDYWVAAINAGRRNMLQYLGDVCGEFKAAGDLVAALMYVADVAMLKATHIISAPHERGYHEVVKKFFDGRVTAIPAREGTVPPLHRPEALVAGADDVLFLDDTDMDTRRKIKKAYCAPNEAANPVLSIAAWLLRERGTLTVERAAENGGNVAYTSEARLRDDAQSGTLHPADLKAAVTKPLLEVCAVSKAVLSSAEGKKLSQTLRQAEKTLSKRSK
Kind of test: Trypanosoma cruzi tyrosyl tRNA synthetase (TcYRS) _High Tyrosine SOP. Also: in the data most compounds retested in dose-response had high values. To be noted: 30 µM. It counts as functional.

In test [8] the target is T4, Tyrosyl-tRNA synthetase, putative (Trypanosoma cruzi (strain CL Brener)). Put plainly: Trypanosoma cruzi tyrosyl tRNA synthetase (TcYRS) SOP. It counts as functional. The conditions noted are these: 30 µM.
In test [9] the target is Chromo domain-containing protein 1 (Saccharomyces cerevisiae (strain ATCC 204508 / S288c) (Baker's yeast)) (UniProt P32657). Put plainly: ScCHD-1 Enzyme Inhibition Assay. Also: in the data most compounds retested in dose-response had high values. The test is classed as functional. To be noted: 30 µM.
Chain of Chromo domain-containing protein 1 (Saccharomyces cerevisiae (strain ATCC 204508 / S288c) (Baker's yeast)) (P32657 whole entry, the tested form may be a part): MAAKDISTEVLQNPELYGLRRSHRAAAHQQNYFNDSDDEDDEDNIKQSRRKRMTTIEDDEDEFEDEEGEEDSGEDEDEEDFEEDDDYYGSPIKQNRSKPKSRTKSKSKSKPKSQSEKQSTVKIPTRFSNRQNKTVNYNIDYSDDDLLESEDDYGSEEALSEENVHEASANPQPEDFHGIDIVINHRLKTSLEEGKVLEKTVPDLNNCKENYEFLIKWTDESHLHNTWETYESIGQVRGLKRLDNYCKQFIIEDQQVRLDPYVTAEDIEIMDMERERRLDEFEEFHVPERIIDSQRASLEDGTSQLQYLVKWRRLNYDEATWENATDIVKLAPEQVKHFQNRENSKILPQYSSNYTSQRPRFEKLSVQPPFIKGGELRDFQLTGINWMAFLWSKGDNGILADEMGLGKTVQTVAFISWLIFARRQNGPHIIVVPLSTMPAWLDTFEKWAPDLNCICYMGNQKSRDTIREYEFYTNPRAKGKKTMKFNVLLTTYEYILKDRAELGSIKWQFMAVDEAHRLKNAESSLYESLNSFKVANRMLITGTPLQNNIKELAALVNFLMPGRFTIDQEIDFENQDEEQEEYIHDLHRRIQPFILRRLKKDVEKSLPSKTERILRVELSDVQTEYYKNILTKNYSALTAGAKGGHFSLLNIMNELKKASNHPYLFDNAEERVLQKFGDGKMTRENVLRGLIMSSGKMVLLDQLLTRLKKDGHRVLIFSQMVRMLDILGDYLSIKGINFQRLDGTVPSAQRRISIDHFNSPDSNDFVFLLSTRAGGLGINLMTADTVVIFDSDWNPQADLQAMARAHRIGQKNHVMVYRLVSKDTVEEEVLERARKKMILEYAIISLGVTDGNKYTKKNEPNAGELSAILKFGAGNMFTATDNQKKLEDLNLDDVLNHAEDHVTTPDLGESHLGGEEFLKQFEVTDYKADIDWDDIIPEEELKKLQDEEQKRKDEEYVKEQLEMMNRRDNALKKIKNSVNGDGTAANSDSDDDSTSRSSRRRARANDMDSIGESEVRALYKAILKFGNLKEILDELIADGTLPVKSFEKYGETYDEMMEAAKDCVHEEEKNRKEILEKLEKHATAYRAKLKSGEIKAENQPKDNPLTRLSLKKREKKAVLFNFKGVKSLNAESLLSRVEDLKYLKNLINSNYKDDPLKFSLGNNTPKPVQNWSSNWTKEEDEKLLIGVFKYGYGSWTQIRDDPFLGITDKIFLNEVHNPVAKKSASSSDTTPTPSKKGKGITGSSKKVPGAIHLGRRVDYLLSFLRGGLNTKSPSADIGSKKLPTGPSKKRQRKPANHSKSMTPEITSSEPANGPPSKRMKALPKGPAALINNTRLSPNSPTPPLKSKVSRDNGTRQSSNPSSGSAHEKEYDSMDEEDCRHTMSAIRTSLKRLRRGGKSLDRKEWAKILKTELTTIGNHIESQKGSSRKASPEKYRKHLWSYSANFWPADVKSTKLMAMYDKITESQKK

Chain of Sialic acid-binding Ig-like lectin 9 (Homo sapiens) (Q9Y336 whole entry): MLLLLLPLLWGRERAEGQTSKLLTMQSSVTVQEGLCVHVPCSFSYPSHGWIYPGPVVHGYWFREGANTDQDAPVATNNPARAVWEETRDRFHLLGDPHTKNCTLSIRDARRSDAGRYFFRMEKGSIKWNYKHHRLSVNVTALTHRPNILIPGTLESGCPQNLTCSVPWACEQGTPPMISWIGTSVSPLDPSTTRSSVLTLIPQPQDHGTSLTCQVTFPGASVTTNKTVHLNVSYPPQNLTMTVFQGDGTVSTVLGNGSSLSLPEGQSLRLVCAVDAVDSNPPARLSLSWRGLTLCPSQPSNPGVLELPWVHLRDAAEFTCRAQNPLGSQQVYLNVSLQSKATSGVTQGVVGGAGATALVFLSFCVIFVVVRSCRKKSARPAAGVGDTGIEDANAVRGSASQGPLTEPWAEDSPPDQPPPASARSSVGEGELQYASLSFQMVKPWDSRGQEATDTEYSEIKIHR
Chain of Protein translocase subunit SecA (Escherichia coli (strain K12)) (P10408 whole entry): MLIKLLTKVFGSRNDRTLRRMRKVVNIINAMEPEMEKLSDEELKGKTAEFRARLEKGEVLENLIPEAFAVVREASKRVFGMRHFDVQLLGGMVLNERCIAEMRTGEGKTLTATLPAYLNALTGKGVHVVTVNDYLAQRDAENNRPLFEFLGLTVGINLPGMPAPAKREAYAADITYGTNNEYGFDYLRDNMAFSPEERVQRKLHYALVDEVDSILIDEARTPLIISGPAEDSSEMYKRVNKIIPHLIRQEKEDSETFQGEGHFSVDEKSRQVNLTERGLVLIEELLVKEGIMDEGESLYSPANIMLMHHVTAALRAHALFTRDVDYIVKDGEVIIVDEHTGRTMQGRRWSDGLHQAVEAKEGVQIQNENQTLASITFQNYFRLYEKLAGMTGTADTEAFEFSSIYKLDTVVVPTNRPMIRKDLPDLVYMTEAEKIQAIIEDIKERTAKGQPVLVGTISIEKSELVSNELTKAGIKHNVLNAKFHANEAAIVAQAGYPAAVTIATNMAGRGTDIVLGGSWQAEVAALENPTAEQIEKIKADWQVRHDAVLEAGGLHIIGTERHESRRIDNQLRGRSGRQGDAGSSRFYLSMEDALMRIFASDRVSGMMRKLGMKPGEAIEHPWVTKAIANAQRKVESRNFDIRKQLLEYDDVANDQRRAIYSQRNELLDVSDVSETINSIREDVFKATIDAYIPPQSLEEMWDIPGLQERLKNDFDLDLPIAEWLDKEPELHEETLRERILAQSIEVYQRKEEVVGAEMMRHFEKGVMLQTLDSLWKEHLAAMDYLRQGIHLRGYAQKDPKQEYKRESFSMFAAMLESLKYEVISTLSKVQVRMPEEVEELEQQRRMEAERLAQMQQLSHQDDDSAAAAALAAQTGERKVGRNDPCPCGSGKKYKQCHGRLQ

As to `Cc1nccn1CC1CCCN1S(=O)(=O)Cc1ccccc1F` (stereo unspecified), the Percent Effect was -5.1% in test [1]; 22.8% in test [2]; 1.28% in [3]; -4.39% in [4]; -1.79% in the test with Trypanosoma cruzi; 1.14% in test [5]. Moreover, the Percent Effect in test [6] is 2.05%; in the test filed under Homo sapiens, 13.2%; in [7], 4.43%; in test [8], 21.5%; in test [9], -7.01%.
On to `Cc1nccn1C1CCCN(C(=O)c2ccc3c(c2)COC3)C1` (stereo unspecified), for which the Percent Effect in [1] was -0.738%; in test [2], -2.7%; in [3], -1%; in test [4], 7.4%; in the test on Trypanosoma cruzi it was 3.44%; in test [5], 0.554%. The Percent Effect was -5.39% in test [6]; -3.77% in the test filed under Homo sapiens; 4.95% in test [7]; 13.4% in test [8]; -0.0787% in test [9].
Take `CC(CCc1ccco1)NC(=O)Nc1cc(C(F)(F)F)c[nH]c1=O` (stereo unspecified): the Percent Effect in test [1] was -8.08%; in test [2] it was 7.89%; in test [3], 40.7%; in test [4], 3.56%; in the test on Trypanosoma cruzi it was 0.467%; in test [5] it was -3.24%. Besides, the Percent Effect is 13.1% in [6]; 17% in the test filed under Homo sapiens; 7.39% in test [7]; 13.6% in test [8]; -2% in test [9].
In the case of `COc1ccc(CN2CCn3cc(Cn4cccn4)nc3C2)cc1`, the Percent Effect in test [1] was -0.217%; in test [2] it was 5.2%; in test [3], 5.77%; in test [4], -3.88%; in the test with Trypanosoma cruzi, -5.03%; in test [5], -3.23%. Moreover, the Percent Effect is 9.4% in test [6]; -15% in the test filed under Homo sapiens; 5.29% in test [7]; -8.97% in test [8]; -4.7% in [9].
Consider `O=S(=O)(c1cccs1)N1CC[C@H](O)[C@@H]1Cc1ccncc1`, for which the Percent Effect is -3.12% in [1]; 13.5% in [2]; 9.88% in test [3]; -0.784% in test [4]; -4.79% in the test on Trypanosoma cruzi; 2.23% in test [5]. The Percent Effect in test [6] was 22.9%; in the test listed under Homo sapiens, -0.0803%; in [7] it was 4.32%; in test [8], 12.8%; in test [9], -1.7%.
With `O=C([C@H]1C[C@H]2OCC[C@H]2N(C(=O)c2ccncc2)C1)N1CCCCO1`, the Percent Effect was -6.09% in test [1]; 16% in test [2]; -5.71% in test [3]; -0.495% in test [4]; 6.56% in the test with Trypanosoma cruzi; -43.9% in test [5]. Further, the Percent Effect in [6] was 6.33%; in the test listed under Homo sapiens, -5.77%; in [7] it was 4.17%; in test [8] it was 5%; in [9], -6.72%.
Consider `CN(CCn1nc2ccccn2c1=O)CC(=O)NC1CC1`, for which the Percent Effect was 0.259% in test [1]; -2.63% in [2]; 7.37% in test [3]; -0.458% in test [4]; -2.63% in the test on Trypanosoma cruzi; 15.4% in [5]. Besides, the Percent Effect is 10.4% in test [6]; -11.8% in the test listed under Homo sapiens; 2.13% in test [7]; 0% in test [8]; -5.38% in test [9].
As for `Cc1cc2ccccc2n1CCC(=O)NCc1ncc[nH]1`, the Percent Effect was -2.35% in [1]; 14.9% in test [2]; 6.43% in test [3]; -8.05% in test [4]; -4.74% in the test on Trypanosoma cruzi; -1.16% in test [5]. Moreover, the Percent Effect in test [6] was 15.6%; in the test filed under Homo sapiens, 13.5%; in test [7] it was 11.8%; in test [8] it was 16.9%; in [9], -9.55%.
On to `CN(Cc1cc(-c2ccccc2)no1)C1CCCN(c2cccnn2)C1` (stereo unspecified), for which the Percent Effect was -6.51% in test [1]; -20.8% in test [2]; 0.498% in test [3]; 15.7% in [4]; -3.93% in the test with Trypanosoma cruzi; -3.2% in test [5]. Further, the Percent Effect is 2.37% in test [6]; 7.74% in the test listed under Homo sapiens; 15.5% in test [7]; 14.6% in test [8]; 18.5% in [9].
As to `CCCNC(=O)CNc1cc(C(=O)N2CCSCC2)ccc1C`, the Percent Effect in test [1] was -4.74%; in test [2], 5.48%; in test [3] it was -4.24%; in test [4], 9.22%; with Trypanosoma cruzi it was 8.73%; in test [5], -4.39%. In addition, the Percent Effect in [6] was 7.28%; in the test filed under Homo sapiens, 2.79%; in test [7], 5.21%; in [8], 11.1%; in test [9] it was -9.2%.
On to `CCN(Cc1nc2c(cnn2C)c(=O)[nH]1)Cc1cccs1`, for which the Percent Effect in test [1] was -4.13%; in [2] it was 15.6%; in test [3], -1.29%; in [4] it was -13.1%; in the test with Trypanosoma cruzi, 4.6%; in test [5], -10.3%. For the same molecule, the Percent Effect is 15.3% in test [6]; -0.846% in the test listed under Homo sapiens; 7.62% in [7]; 25.9% in [8]; -21.1% in test [9].
